An excerpt weighted towards active compounds, which were near 5.3% of everything screened.
HP1b binding inh = HTS for Inhibitors of HP1-beta Chromodomain Interactions with Methylated Histone Tails; Potency, µM (titrated, usually from 114 µM), most hits filed as inhibitors; Chromobox protein homolog 1 (Homo sapiens), P83916; AID 540317, 2011; hit rate 0.56% among 390,000; AlphaScreen HP1-beta / biotin-H3K9me3 peptide binding; also: nearly all actives have a fitted effect of over 70% in size
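AlphaScreen: HP1-beta (50 nM) preformed 30 min with biotin-H3(1-18)K9me3 peptide (50 nM) in PBS pH 7.4, 0.01% Tween-20. Compound added for 30 min at RT, then streptavidin donor/nickel chelate acceptor beads (10 ug/mL) for 30 min.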
BAZ2B block = qHTS Assay for Inhibitors of BAZ2B; hit rate 4.4% among 360,000; AlphaScreen BAZ2B-H3K14Ac peptide displacement; Potency, µM (highest dose often 114 µM), usual class: inhibitors; also: nearly all actives have a fitted effect of over 60% in size
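BAZ2B 50 nM plus b-H3(5-23)K14Ac 50 nM, PBS pH 7.4/0.01% Tween-20, 30 min RT; compound added (max 110 uM), 30 min RT; streptavidin donor/Ni-chelate acceptor beads 10 ug/mL final, 20 min dark; AlphaScreen read.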
TDP1 block = qHTS Assay for Inhibitors of Tyrosyl-DNA Phosphodiesterase (TDP1). recombinant TDP1, AlphaScreen DNA substrate cleavage. hit rate 0.28% among 350,000. Potency, µM (titrated, usually from 130 µM), actives largely listed as inhibitors; also: nearly all actives have a fitted effect of over 40% in size
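E. coli-derived human Tdp1, 1 nM final. Cpd preinc 15 min RT; substrate 15 nM final, 5 min RT; AS bead mix 10 ug/ml final, 10 min RT. Signal loss = tyrosine-FITC cleavage. No-enzyme wells = max signal.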
JMJD2A Tudor = qHTS Assay for Inhibitors of JMJD2A-Tudor Domain; AlphaScreen JMJD2A-Tudor / H3K4me3 peptide binding; Potency, µM (series often up to 114 µM), most hits filed as inhibitors; hit rate 4.4% among 390,000; AID 504339, 2011; also: nearly all actives have a fitted effect of over 50% in size
Six1-Eya2 inh = qHTS Assay for Inhibitors of the Six1/Eya2 Interaction | hit rate 0.56% among 360,000 | AlphaScreen GST-Six1/His-Eya2 binding, biochemical; active compounds read low | AID 651725, 2012 | activity change, % (no concentration beside the values); in the data active = activity change below about -65%; inconclusive = mostly about -30% to -63%
Target sequence (O00167 whole entry, looked up): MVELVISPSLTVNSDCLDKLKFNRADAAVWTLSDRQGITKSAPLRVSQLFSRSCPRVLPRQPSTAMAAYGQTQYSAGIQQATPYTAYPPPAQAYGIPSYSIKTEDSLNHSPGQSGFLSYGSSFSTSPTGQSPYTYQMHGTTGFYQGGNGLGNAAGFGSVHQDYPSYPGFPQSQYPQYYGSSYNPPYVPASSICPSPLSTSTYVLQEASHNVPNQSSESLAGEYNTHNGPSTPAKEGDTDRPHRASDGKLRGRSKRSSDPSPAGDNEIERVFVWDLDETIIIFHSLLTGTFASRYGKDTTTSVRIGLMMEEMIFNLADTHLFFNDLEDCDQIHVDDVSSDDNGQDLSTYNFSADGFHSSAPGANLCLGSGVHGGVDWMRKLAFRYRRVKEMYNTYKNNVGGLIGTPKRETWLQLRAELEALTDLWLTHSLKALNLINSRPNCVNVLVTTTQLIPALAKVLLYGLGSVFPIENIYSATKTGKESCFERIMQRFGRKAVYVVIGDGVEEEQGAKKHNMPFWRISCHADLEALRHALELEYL
Target sequence (Q15475 whole entry, looked up): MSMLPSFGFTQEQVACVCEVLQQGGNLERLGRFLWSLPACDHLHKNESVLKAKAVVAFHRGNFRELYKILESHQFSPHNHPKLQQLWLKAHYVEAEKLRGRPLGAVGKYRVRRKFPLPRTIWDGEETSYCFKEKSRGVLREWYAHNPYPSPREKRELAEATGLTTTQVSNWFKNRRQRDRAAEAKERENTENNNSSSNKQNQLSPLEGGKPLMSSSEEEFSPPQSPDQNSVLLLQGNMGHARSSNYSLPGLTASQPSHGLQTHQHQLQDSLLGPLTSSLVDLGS
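Compounds are tested against tagged Six1 and Eya2 proteins bridged by glutathione donor and nickel acceptor beads; after a one-hour incubation at 37 °C without light, AlphaScreen emission is recorded.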
CtBP-E1A inh = qHTS Assay for Inhibitors of the CtBP/E1A Interaction | AlphaScreen GST-E1A/His-CtBP binding, 1536-well; active compounds read low | activity change, % (no concentration beside the values) | hit rate 0.49% among 340,000 | CtBP / adenovirus E1A interaction (AlphaScreen); in the data active = activity change below about -65%; inconclusive = mostly about -30% to -63%
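GST-E1A and His-tagged CtBP (125 nM each as 5X stock) were preincubated with pin-transferred compound for 2 h at 37 °C in the dark, then glutathione donor and nickel acceptor beads were added for 1 h before AlphaScreen reading.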
A number is an active result; 0 = inactive; ? = inconclusive; - = no result given; [ ] = remark or other dose. Unless noted, calls follow the shape of the dose curve; as a rule, active = well fitted inhibition curve with a large enough effect; inconclusive = small, poorly fitted or top-dose-only effect; inactive = no such curve, though single readings can be large or run the other way.

SMILES | HP1b binding inh | BAZ2B block | TDP1 block | JMJD2A Tudor | Six1-Eya2 inh | CtBP-E1A inh
CCCC(c1nnnn1CCOC)N1CCN(c2nc3ccccc3s2)CC1 (stereo not drawn) | 0 | 0 | 0 | 13µM | 0 | 0
O=C(O)C(c1ccccc1)N1C(=O)/C(=C\c2ccc(O)c(O)c2)SC1=S (stereo not drawn) | 25.1µM | 8.91µM | - | 20µM | 0 | -
CCC(=O)NC1CC(=O)N(c2ccc3c(c2)OCCO3)C1 (stereo not drawn) | 0 | 0 | 0 | 0 | - | -
S=c1[nH]c(-c2ccccc2)cn1/N=C/c1ccc(Br)cc1 | 0 | 0 | 0 | 0 | 0 | 0
OCC1OC(n2cnc3c(=S)nc[nH]c32)CC1O (stereo not drawn) | ? | - | - | 2.82µM | 0 | 0
COc1cccc([C@@H]2Oc3ccc(Br)cc3C(=O)[C@H]2OC(=O)Nc2ccc(OC(F)F)cc2)c1 | - | - | 0 | - | - | -
COc1ccc(C2=Nn3c(nnc3-c3ccco3)SC2)cc1 | 0 | 0 | 0 | 0 | -66 | -80
O=C(NCc1ccc(Cl)cc1)c1ccc2c(=O)n(CC3CCCO3)c(=S)[nH]c2c1 (stereo not drawn) | 0 | 0 | 0 | 0 | 0 | 0
Cc1[nH]c2ccccc2c1CN1CCC(Cc2ccccc2)CC1 | ? | 45µM | 0 | 0.79µM | 0 | 0
CCc1ccc(Nc2n[n+](-c3ccccc3)c(/C=C/c3ccccc3)s2)cc1 | - | 28µM | - | - | - | -
O=C(N/N=C/c1ccccc1O)c1cccc(C(F)(F)F)c1 | 0 | ? | ? | ? | -79 | -81
CN(C)c1ccc(N=Nc2ccc(S(N)(=O)=O)cc2)cc1 | 0 | ? | 0 | 0 | 0 | 0
O=S(=O)(c1ccc2c(c1)CCCN2)N1CCCCC1 | 0 | 0 | 0 | 0 | 0 | -
CCN1/C(=C/C=C/C=C/c2sc3ccccc3[n+]2CC)Sc2ccccc21 | - | 11.2µM | 0 | - | - | -
O=[N+]([O-])c1ccc(OCCOCCOc2ccc([N+](=O)[O-])cc2)cc1 | 0 | 0 | - | 0 | 0 | -
CCOc1ccc(C(=O)NCc2ccco2)cc1 | 0 | ? | 0 | 0 | 0 | 0
CCOC(=O)Cc1c(C)nc2c(-c3ccccc3)c(C)[nH]n2c1=O | 0 | 0 | 0 | 0 | 0 | 0
COc1ccc(/C=N/Nc2cc(C)nc3ccc(Br)cc23)cc1 | ? | ? | - | ? | 0 | 0
O=C1/C(=C/c2ccc([N+](=O)[O-])cc2)CCc2ccccc21 | - | 32µM | - | - | - | -
COc1ccccc1C(NC(C)=O)c1cc(Cl)c2cccnc2c1O (stereo not drawn) | 0 | 0 | - | ? | ? | ?
CCc1ccc(S(=O)(=O)Nc2cccc(-c3ccc(N4CCC(C)CC4)nn3)c2)s1 | 0 | 0 | 0 | ? | - | -
CC(=O)c1ccc(C(=O)Nc2nnc(-c3ccc(Cl)cc3)o2)cc1 | 0 | ? | - | 0 | 0 | ?
CCN1CCN(c2cc(C)c3cc(NC(=O)c4cccc(Cl)c4)ccc3n2)CC1 | 0 | 0 | 0 | ? | - | -
CC(=O)c1ccc(S(=O)(=O)Nc2ccc(-c3cn4c(C)csc4n3)cc2)cc1 | 0 | ? | 0 | ? | - | -
COCCCNC(=S)N/N=C/c1ccccc1O | 0 | 10µM | 0 | 56.2µM | -89.6 | -
SMILES | HP1b binding inh | BAZ2B block | TDP1 block | JMJD2A Tudor | Six1-Eya2 inh | CtBP-E1A inh
Cc1cccc(CNC(=O)c2cccc(NC(=O)N3CCSc4ncccc43)c2)c1 | 0 | 0 | 0 | 0 | - | -
COc1ccc(Cl)cc1C(=O)Nc1sc2c(c1C(=O)OC(C)C)CCCC2 | 0 | 0 | 0[12.3 µM] | 0 | - | -
CC1(C)CC2CC(C)(CN2C(=O)Cc2ccccc2)C1 (stereo not drawn) | 0 | 0 | 0 | 0 | 0 | 0
Cc1c(NC(=O)c2c(NC(=O)CNC3CC3)sc3c2CCCC3)c(=O)n(-c2ccccc2)n1C | 0 | ? | 0 | 56µM | 0 | 0
COc1ccc(/C=C2\Oc3cc(OCC(N)=O)ccc3C2=O)cc1OC | 0 | 0 | - | 0 | 0 | -
COc1ccc2nc3oc(C(=O)NCc4ccccc4OC)cc3cc2c1 | 0 | - | 0 | 0 | - | -
O=C(COC(=O)/C=C/c1cccc(F)c1)Nc1ncccn1 | 0 | 56.2µM | - | ? | 0 | 0
O=C(Cn1c(=O)n(Cc2ccco2)c(=O)c2c3c(sc21)CCCCC3)Nc1ccccc1 | 0 | 50.1µM | - | 31.6µM | 0 | 0
O=C1c2ccccc2C(=O)c2c1cccc2N1CCOCC1 | 40µM | 16µM | 0 | 35µM | -78 | -72
COc1cccc(CN(Cc2cccnc2)S(=O)(=O)c2ccc(-n3cnnn3)c(C)c2)c1 | 0 | 79.4µM | 0 | 89.1µM | 0 | 0
COc1ccc(CCN(C)C/C=C/c2ccccc2[N+](=O)[O-])cc1OC | 0 | ? | - | 22.4µM | 0 | 0
CCOC(=O)c1c2c3c(cccc3n(C)c1=O)C(=O)c1ccccc1-2 | 0 | ? | - | ? | -68.6 | -82.7
O=c1n(-c2ccccc2)c(=O)n2n1CC[C@H]1/C(=N\OCc3ccccc3)[C@H]3O[C@@H]3[C@@H](O)[C@@H]12 | - | - | 0[21 µM] | - | - | -
CCc1ccccc1NC(=O)Cn1nnc(-c2nc(-c3ccncc3)no2)c1N | 0 | 0 | 0 | 0 | - | -
CCOc1cc(/C=N/N=C2/NC(=O)C(CC(=O)O)S2)ccc1OCc1ccc(Cl)cc1 (stereo not drawn) | 0 | 56µM | - | 50µM | 0 | 0
CC(=O)N1CCn2c3c(c4cc(C)ccc42)CCCC31 (stereo not drawn) | 0 | 35.5µM | 0 | 0 | 0 | -
O=[N+]([O-])c1cccc(C=NNc2ccccc2)c1 | ? | - | - | 39.8µM | 0 | 0
CCOc1ccc(CNC(=O)c2ccc3c(c2)nc2n3CCC(C)C2)cc1OC (stereo not drawn) | 0 | 0 | 0 | 0 | - | -
CC1CCCN(C(=O)c2ccc(S(=O)(=O)Nc3ccccc3Cl)cc2)C1 (stereo not drawn) | 0 | 0 | 0 | 0 | 0 | 0
Cc1cc2c(s1)c1cnn(Cc3ccccc3C)c(=O)c1n2C | - | - | - | 0 | - | -
COc1ccccc1OC(C)C(=O)N1CCN(CCc2ccccn2)CC1 (stereo not drawn) | 0 | 0 | 0 | 0 | - | -
Nc1cc(S(=O)(=O)O)cc2ccc(S(=O)(=O)O)cc12 | 0 | - | - | 0 | 0 | 0
CN(CCOc1ccc(Cl)cc1)CC(O)c1ccccc1 (stereo not drawn) | 70.8µM | 20µM | - | 1.12µM | 0 | 0
CCC(C)NC(=O)C(=O)Nc1c2c(nn1-c1ccccc1)CS(=O)(=O)C2 (stereo not drawn) | 0 | ? | 0 | 44.7µM | - | -
Nc1nn2c(-c3ccccc3)cc(=O)[nH]c2c1N=Nc1ccc(O)cc1 | ? | ? | 0 | 0 | ? | ?
O=C(O)c1cc2cc(Cl)ccc2[nH]1 | 0 | - | 0 | 0 | 0 | 0
N#Cc1ccc(CS(=O)(=O)c2nnnn2-c2ccccc2)cc1 | - | - | 0 | - | - | -
COc1ccc(-c2cc(C(C)=O)c(C)n2CCC(=O)Nc2cc(Cl)ccc2C)cc1 | 0 | 0 | 0 | 0 | - | -
